Experimental data: ChEMBL document CHEMBL1157539, “Thousands of chemical starting points for antimalarial lead identification” (Nature, 2010)

Experiments:
Assay type in all cases: functional
[1] = test system: Plasmodium falciparum; assay: GSK_TCMDC: Inhibition of Plasmodium falciparum 3D7 in whole red blood cells, using parasite LDH activity as an index of growth. Test compounds present at 2uM
[2] = test system: Plasmodium falciparum; assay: GSK_TCMDC: Inhibition of Plasmodium falciparum Dd2 in whole red blood cells, using parasite LDH activity as an index of growth. Test compounds present at 2uM
[3] = test system: HepG2; assay: GSK_TCMDC: Percent inhibition of human HepG2 cell line. Test compounds present at 10uM.

| SMILES | Inhibition [1] | Inhibition [2] | Inhibition [3] |
| --- | --- | --- | --- |
| COc1ccc2nccc(N3CCC(NCc4ccc5c(n4)NC(=O)CS5)CC3)c2n1 | 100% | 63% | 14% |
| COc1ccc2[nH]c(C)cc(=NN=Cc3cccc(Cl)c3)c2c1 | 100% | 100% | 13% |
| N#CN1CC[C@@H](NS(=O)(=O)Cc2ccc(Cl)c(Cl)c2)C1 | 94% | 94% | 13% |
| CS(=O)(=O)CCNCc1nc(-c2ccc3c(Nc4ccc(F)c(O)c4)ccnc3c2)cs1 | 95% | 84% | 0% |
| Cn1ccnc1CNC(=O)c1ccc(-c2cccc(-c3nc4cc(F)ccc4[nH]3)c2)cc1 | 96% | 8% | 8% |
| CCC(CC)n1cc2c(ccc3nc(N)nc(N)c32)n1 | 91% | 0% | 61% |
| Cc1cc(C)c(-c2n[nH]c3c2C(c2cccc(Cl)c2)N(Cc2ccco2)C3=O)c(O)c1 (stereo not given) | 96% | 89% | 0% |
| COc1cc2nccc(Nc3ccc(Oc4ccccc4)cc3)c2cc1OC.Cl | 100% | 99% | 13% |
| Cc1nc2ccc3ccc(CNc4ccc5c(c4)CN([C@@H](CCC(=O)O)C(=O)O)C5=O)cc3c2c(=O)[nH]1 [OSI-7904] | 94% | 95% | 41% |
| COc1ccc2c(N/N=C/c3ccccc3[N+](=O)[O-])ccnc2c1 | 100% | 97% | 98% |
| CCOc1ccc(C(C)NC(=O)c2cc(Cl)ccc2OC)cc1OCC (stereo not given) | 100% | 99% | 0% |
| COc1ccc(S(=O)(=O)N2CCCC(C)C2)cc1N1CCN(C(=O)c2ccc([N+](=O)[O-])o2)CC1 (stereo not given) | 94% | 4% | 0% |
| CCNCc1ccc(-c2cccc(-c3nc4ccccc4[nH]3)c2)cc1.O=C(O)C(F)(F)F | 100% | 18% | 26% |
| Cc1cc(C(F)(F)F)n2nc(C(=O)N(C)Cc3cncn3Cc3ccc(F)cc3)cc2n1 | 100% | 96% | 0% |
| CCC[C@@H]([C@@H](CC(C)C)C(=O)N[C@@H](CCCCNC(=O)c1cccc(OC)c1)C(=O)Nc1nccs1)N(O)C=O | 100% | 99% | 5% |
| Cc1cc(CNC(c2ccccc2)C2CCC2)cc(C)c1O (stereo not given) | 94% | 48% | 78% |
| CCN(CC)CCCN(C(=O)c1cc2c(C)nn(-c3ccccc3)c2s1)c1nc(-c2ccc(OC)cc2)cs1.Cl | 89% | 32% | 12% |
| Cc1cc(OCCCN2CCC(NS(=O)(=O)c3cccc(Br)c3)C2)c2ccccc2n1 (stereo not given) | 86% | 40% | 13% |
| CCCCC(CCCC)CN1C(=O)C(c2ccccc2)(c2ccccc2)N=C1N.O=CO | 96% | 96% | 28% |
| Cc1cc(N[C@@H](Cc2ccccc2)C(=O)NC2CCCC2)nc(NCCCOC(C)C)n1.O=C(O)C(F)(F)F | 92% | 43% | 0% |

| SMILES | Inhibition [1] | Inhibition [2] | Inhibition [3] |
| --- | --- | --- | --- |
| Nc1ncnc2c1ncn2C(CO)Cc1ccc(O)cc1 (stereo not given) | 93% | 0% | 0% |
| COc1ccc(NC(=O)/C=C/c2ccccc2Cl)cc1OCCN1CCC(NCc2ccccc2)CC1 | 100% | 100% | 28% |
| COc1ccc2nccc([C@@H](O)CN3CCC(NC(=O)c4ccc(C5(C(F)(F)F)N=N5)cc4)CC3)c2c1 | 97% | 41% | 8% |
| CCCCOc1cc(C)nc2ccc(NC(=O)COCC(=O)Nc3ccc4nc(C)cc(OCCCC)c4c3)cc12 | 90% | 28% | 0% |
| Br.CC1(C)N=C(N)N=C(N)N1OCc1cccc2c1ccc1ccccc12 | 95% | 97% | 63% |
| Cc1cccc2nc(-c3ccc(-c4ccc(CN5CCN(C6CCN(C)CC6)CC5)cc4)s3)[nH]c12.O=C(O)C(F)(F)F | 100% | 100% | 97% |
| N#Cc1ccc(N2CCN(Cc3ccc(-c4ccc(-c5nc6ccccc6[nH]5)s4)cc3)CC2)nc1.O=C(O)C(F)(F)F | 99% | 63% | 17% |
| CC(C)(C)c1ccc(CNC(=O)c2ccc(-c3nc4ccc(Cl)cc4[nH]3)cc2)cc1 | 93% | 2% | 14% |
| CCOC(=O)c1cnc2c(C(F)(F)F)cccc2c1Nc1ccc(O)cc1 | 96% | 67% | 0% |
| c1ccc(C23NC(=Nc4nc5ccccc5[nH]4)NC2(c2ccccc2)NC(=Nc2nc4ccccc4[nH]2)N3)cc1 (stereo not given) | 97% | 89% | 2% |
| CC(C)(C)c1ccc(NC(=O)c2cccc(CN3CCCN(CC4CCCCC4)CC3)c2)cc1.O=C(O)C(F)(F)F | 93% | 47% | 97% |
| O=C(O)C(F)(F)F.c1ccc(CCNCc2cccc(-c3ccccc3CNCc3ccc4c(c3)OCO4)c2)nc1 | 90% | 80% | 41% |
| Cc1cc(N(C)CCCN2CCCCC2)nc(Nc2ccc(Cl)cc2)n1.Cl | 100% | 82% | 7% |
| COc1cc(NCCCNCC2c3ccccc3Oc3ccccc32)nc2ccccc12.O=C(O)C(F)(F)F | 99% | 66% | 99% |
| CCCc1ccccc1OCC(O)CN(C1CCCC1)C1CCCC1.Cl (stereo not given) | 97% | 97% | 49% |
| CC(C)OC(=O)c1ccc(NC(=O)N[C@@H](Cc2ccc(O)cc2)C(=O)NC2CCC(CCN3C4CCC3c3ccccc34)CC2)cc1.O=C(O)C(F)(F)F (stereo not given in full) | 95% | 67% | 3% |
| CS(=O)(=O)NCCCNCc1cccc(-c2csc(-c3nc4ccccc4[nH]3)c2)c1.O=C(O)C(F)(F)F | 95% | 9% | 23% |
| COc1ccc2nccc([C@@H](O)CN3CCC(NCc4ccc5sc(=O)[nH]c5c4)CC3)c2c1.O=C(O)C(=O)O | 98% | 0% | 1% |
| CC(C)Oc1cc(-c2ccc(S(C)(=O)=O)cc2)nc(N(Cc2cccc(F)c2F)Cc2cccc(F)c2F)n1 | 100% | 99% | 10% |
| CCNc1cc(C)nc(Nc2ccc(NC(=O)c3ccccc3Br)cc2)n1 | 100% | 56% | 46% |

| SMILES | Inhibition [1] | Inhibition [2] | Inhibition [3] |
| --- | --- | --- | --- |
| COc1ccc(-c2ccc(NC(=O)c3ccc(Cl)cc3)cc2)cc1CN(C)CCO.O=C(O)C(F)(F)F | 92% | 43% | 43% |
| COCCCn1c(=N)c(C(=O)NCCc2ccc(OC)cc2)cc2c(=O)n3cccc(C)c3nc21 | 95% | 33% | 18% |
| CCOc1cc(C(=O)NCc2cccc(C(F)(F)F)c2)ccc1-c1nc2cc(Cl)ccc2[nH]1 | 88% | 31% | 7% |
| Cc1ccc(-c2cc(C(=O)Nc3ccc(S(=O)(=O)N4CCCCC4C)cc3)n[nH]2)c(O)c1 (stereo not given) | 100% | 99% | 37% |
| CC(NC(=O)c1cc(-c2ccccc2)nc2c1cnn2C(C)C)C1CC1 (stereo not given) | 100% | 88% | 35% |
| CC(C)C[C@H](NC(=O)[C@H](Cc1ccccc1)N(C[C@H](Cc1ccccc1)NC(=O)OC(C)(C)C)C(=O)C(F)(F)F)C(=O)NC1CCN(Cc2ccccc2)CC1 | 92% | 82% | 13% |
| O=C(Cc1ccc(NC(=O)c2ccc(O)c(-c3ccc(Cl)c(Cl)c3)c2)cc1)NCc1cccc(C(F)(F)F)c1 | 95% | 28% | 0% |
| CCCC(=O)Nc1ccc(OCCCCN(CC(C)(C)C)c2ccc(C#N)c(C(F)(F)F)c2)cc1 | 83% | 69% | 9% |
| Cc1cnc(-c2ccc(NC(=O)N3CCc4cc5nccc(N6CCN7CCC[C@H]7C6)c5cc43)c3ccccc23)o1.Cl | 100% | 45% | 12% |
| CC(O)C(C)(CO)NCc1ccc2c3c(cccc13)-c1ccccc1-2.Cl (stereo not given) | 95% | 85% | 81% |
| CC(C)(C)c1nn(-c2ccc(Cl)cc2)c2[nH]c(=O)c(CNC3CCCC3)cc12 | 99% | 99% | 0% |
| CCCNCc1ccc(-c2ccc(CN(C(=O)c3nn(-c4ccccc4)nc3C)C(C)CN(C)C)cc2)nc1.O=C(O)C(F)(F)F (stereo not given) | 95% | 95% | 27% |
| COc1ccc2nccc([C@@H](O)CN3CCC(NCc4cc5cccc(O)c5[nH]4)CC3)c2c1.O=C(O)C(=O)O | 100% | 35% | 0% |
| CCOc1cc(Cc2cnc(N)nc2N)cc(OC)c1OC | 90% | 0% | 0% |
| COc1ccc(S(=O)(=O)N(c2cc(Br)cc3c2OCC3)S(=O)(=O)c2ccc(OC)c(N3CCN(C)CC3)c2)cc1N1CCN(C)CC1 | 81% | 98% | 67% |
| COc1ccc(Nc2nccc(N3CCC(NC(=O)Nc4ccc5c(c4)OCO5)C3)n2)cc1 (stereo not given) | 98% | 57% | 27% |
| CC(C)c1ccc(C(NC(=O)C2CCCCC2)c2ccc3cccnc3c2O)cc1 (stereo not given) | 89% | 70% | 46% |
| COc1ccc(Nc2ncc3c(-c4cccc(NC(=O)Cc5ccc(F)cc5)c4)c[nH]c3n2)cc1OC | 100% | 90% | 21% |
| COc1ccc2nccc([C@@H](O)CN3CCC(NC(=O)/C(=C/c4ccccc4)c4ccc(-c5ccccc5)cc4)CC3)c2c1 | 94% | 38% | 4% |
| Br.CN1C(=O)C(=O)N(CCCCCONC(=N)N)C1=S | 100% | 1% | 21% |
